Assay [1] can be described thus: NCI Yeast Anticancer Drug Screen. Data for the rad50 strain (AID 155).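 Further: 0% = growth of vehicle-only cultures of the same strain.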 As to conditions: S. cerevisiae rad50 strain growth inhibition; at 50.0 µM; active compounds read high. An outline of the steps: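 Genetically altered yeast (DNA repair pathway); compound treatment; growth inhibition vs vehicle ctrl.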
Assay [2] is described as follows: NCI Yeast Anticancer Drug Screen. Data for the mec2-1 strain (AID 157). As to conditions: S. cerevisiae mec2-1 strain, at 50.0 µM, active compounds read high. A digest of the protocol:
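Each compound was tested on mec2-1 yeast, a strain altered in DNA damage repair or cell cycle control. Growth inhibition is reported relative to vehicle.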

The nature of assay [3]: NCI Yeast Anticancer Drug Screen. Data for the sgs1 mgt1 strain (AID 161).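 Further: 0% = growth of cultures given vehicle only.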 As to conditions: S. cerevisiae sgs1 mgt1 strain, at 50.0 µM, active compounds read high. An outline of the steps: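 Read-out: growth inhibition vs vehicle controls. Cells: mutant yeast strain deficient in DNA damage repair.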
Assay [4] can be described thus: NCI Yeast Anticancer Drug Screen. Data for the cln2 rad14 strain (AID 165).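 Further: 0% = growth equal to vehicle treated cultures.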 As to conditions: S. cerevisiae cln2 rad14 strain, at 50.0 µM, active compounds read high. An outline of the steps: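 Test compounds were added to cln2 rad14 yeast cultures; inhibition of growth was then determined by comparison with vehicle treatment.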
Assay [5] in a line: NCI Yeast Anticancer Drug Screen. Data for the bub3 strain (AID 167). As to conditions: S. cerevisiae bub3 mutant strain, at 50.0 µM, active compounds read high. A digest of the protocol:
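Yeast carrying a defined mutation is treated with each compound, and growth is compared with that of vehicle-exposed cells to give inhibition.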

Assay [6] is described as follows: NCI Yeast Anticancer Drug Screen. Data for the mlh1 rad18 strain (AID 175). As to conditions: S. cerevisiae mlh1 rad18 strain growth inhibition; at 50.0 µM; active compounds read high. A digest of the protocol: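 Inhibition values reflect reduced growth of mutant yeast versus vehicle-treated controls following compound exposure; the mutations affect DNA damage repair.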

The panel holds about 79,000 compounds, 15% with a hit somewhere; the sample as a whole holds those more often. A number with no mark means an inactive call. Calls of active or inactive are those of the source. No stated cut-off is given here; in the data, active means growth inhibition above about 70%; inactive means the rest.

Turning to `CC(=O)Nc1ccc(S(=O)(=O)NC(=O)NCCC(C)C)cc1`, the growth inhibition was 1.95% in assay [1]; 2.45% in assay [2]; 9.8% in assay [3]; -20.2% in assay [4]; 8.6% in assay [5]; 7.85% in assay [6].

Turning to `CCOC(=O)CCC(NC(=O)OCc1ccccc1)C(=O)NC(CCC(=O)OCC)C(=O)NC(CCC(=O)OCC)C(=O)NC(CCC(=O)OCC)C(=O)NC(CCC(=O)OCC)C(=O)NC(CCC(=O)OCC)C(=O)NC(CCC(=O)OCC)C(=O)OCC` (stereo not drawn), the growth inhibition in assay [1] is -23.8%; in assay [2], -16.5%; in assay [3] it was -10.2%; in assay [4] it was 26.2%; in assay [5], -10.7%; in assay [6], 2.2%.

In the case of `CCN(CC)N1C(=O)[N+](CC)(CC)N=C1[O-]`, the growth inhibition in assay [1] is -8.55%; in assay [2], 4.15%; in assay [3], -11.6%; in assay [4], -30.8%; in assay [5], -5.35%; in assay [6] it was 2.05%.

In the case of `Cc1cccc2c1C(=O)C(C1OC(=O)c3ccccc31)C2` (stereo not drawn), the growth inhibition was 7.15% in assay [1]; 9.75% in assay [2]; 1.5% in assay [3]; -31% in assay [4]; 13.5% in assay [5]; -12.4% in assay [6].

As to `CC1=CC(=O)C2CC1C2(C)C` (stereo not drawn), the growth inhibition is 6.55% in assay [1]; -0.5% in assay [2]; 0.5% in assay [3]; 4.75% in assay [4]; 4.6% in assay [5]; -5.2% in assay [6].

Turning to `CCCCCCCCCC(C)=O`, the growth inhibition was -9.8% in assay [1]; -4.4% in assay [2]; -16% in assay [3]; -17.9% in assay [4]; 4.45% in assay [5]; -12.2% in assay [6].

For `CCCCCOC(=O)CC(c1ccccc1)N1CCCCC1` (stereo not drawn), the growth inhibition in assay [1] was 32.5%; in assay [2], -6.65%; in assay [3] it was 19.1%; in assay [4], -23%; in assay [5], 23.3%; in assay [6], 6.4%.

On to `CC(c1ccccc1)N1COc2cc3c(cc2C1)OCN(C(C)c1ccccc1)C3` (stereo not drawn), for which the growth inhibition in assay [1] was -21.2%; in assay [2], -2.95%; in assay [3], -29.8%; in assay [4], -11.8%; in assay [5], -6.8%; in assay [6] it was -17.4%.

Turning to `C1=[N+](c2ccccc2)CCN1c1ccccc1`, the growth inhibition is -0.7% in assay [1]; -18.9% in assay [2]; -22.1% in assay [3]; -27.3% in assay [4]; -32.1% in assay [5]; -20.5% in assay [6].

For the compound `CC1=CC(=O)C(=O)C2=C1OC1(C2)C(C)CCC2C3(C)CCC(O)C(C)(C)C3CCC21C` (stereo not drawn), the growth inhibition in assay [1] is 86.5% (active); in assay [2], 89.8% (active); in assay [3] it was 89.1% (active); in assay [4], 88.2% (active); in assay [5], 86.3% (active); in assay [6], 87.2% (active).

For `NC1C([O-])OC(CO)C(O)C1O.O=C1OC(C(O)CO)C([O-])=C1[OH2+].[Cu+2]` (stereo not drawn), the growth inhibition in assay [1] was -0.4%; in assay [2], -0.15%; in assay [3], -19.6%; in assay [4], -8.25%; in assay [5], -1.55%; in assay [6], -12.8%.

On to `O=C(COc1ccc(Cl)cc1)N(c1ccccc1)C1CCCCC1`, for which the growth inhibition in assay [1] was 95.9% (active); in assay [2], 98.3% (active); in assay [3], 97.5% (active); in assay [4], 96.2% (active); in assay [5], 95.2% (active); in assay [6], 96.9% (active).

On to `CCCCOB(OCCCC)Oc1c(C(C)(C)C)cccc1C(C)(C)C`, for which the growth inhibition in assay [1] was 2.7%; in assay [2], -4.6%; in assay [3] it was -4.7%; in assay [4], 9.8%; in assay [5] it was -5.65%; in assay [6], 3.75%.

For `CC1(C)OC2C(=O)OC(COCc3ccccc3)C2O1` (stereo not drawn), the growth inhibition is 16.7% in assay [1]; 2.2% in assay [2]; 4.25% in assay [3]; 11.1% in assay [4]; 8.5% in assay [5]; 34% in assay [6].

`CC1=Nc2ccc(C)cc2N=C(C)C1`: the growth inhibition in assay [1] is 11.4%; in assay [2], 4.1%; in assay [3] it was 7.2%; in assay [4], -29.4%; in assay [5], 22.4%; in assay [6], -1.6%.

Regarding `CC(C)NC(=O)CC(NCc1ccccc1)C(=O)O` (stereo not drawn), the growth inhibition was 5.85% in assay [1]; 6.8% in assay [2]; 21.1% in assay [3]; 9.5% in assay [4]; -6.8% in assay [5]; 10.2% in assay [6].

Turning to `Cc1cccc(-c2nc(-c3cnccn3)n(Cc3ccccc3)n2)c1`, the growth inhibition is -67.5% in assay [1]; -46.9% in assay [2]; -62% in assay [3]; -39.6% in assay [4]; -51.1% in assay [5]; -61.2% in assay [6].

`CCCCCCC1(C)CCC(=O)O1` (stereo not drawn): the growth inhibition was 15.3% in assay [1]; 8.45% in assay [2]; 6.2% in assay [3]; -6.25% in assay [4]; -5.9% in assay [5]; 14.4% in assay [6].
